Records with an inconclusive call do not appear. The source made the active and inactive calls. The calls were made as follows, unless noted: active = hit-call score of the fitted dose curve at least 0.9, where 1 is the maximum; inconclusive = response in the unintended direction; inactive = score below 0.9.
Tests used:
[1] = molecular target: Nuclear receptor subfamily 1 group I member 3 (Homo sapiens) (UniProt Q14994); test: ATG_CAR_TRANS: Attagene TRANS-FACTORIAL HepG2 Assay for human Constitutive Androstane Receptor (CAR) (AID 2282969); conditions: HepG2 Attagene TRANS-FACTORIAL CAR reporter;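 also: activators raise reporter mRNA above DMSO so AC50 marks induction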
Procedure, shortened: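 Readout is reporter mRNA induction, quantified by fluorescent primer extension and capillary electrophoresis after RT-PCR. Cells were HepG2 transiently carrying chimeric NR-Gal4 constructs with GAL4-UAS reporters, treated for 24 h; activity scored upward from DMSO.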

[2] = molecular target: Estrogen receptor (Homo sapiens) (UniProt P03372); test: ATG_ERa_TRANS: Attagene TRANS-FACTORIAL HepG2 Assay for human Estrogen Receptor alpha (ERa) (AID 2282970); conditions: HepG2 Attagene TRANS ERa GAL4 reporter, mRNA
Procedure, shortened: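 Transactivation via ERa-Gal4 chimera in HepG2; 24 hour incubation; reporter mRNA detected by fluorescence RT-PCR and capillary electrophoresis.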

[3] = molecular target: X-box-binding protein 1 (Homo sapiens) (UniProt P17861); test: ATG_Xbp1_CIS: Attagene CIS-FACTORIAL HepG2 Assay for human X-box Binding Protein 1 (XBP1) (AID 2282972; active = hit-call score of the fitted dose curve at least 0.9, where 1 is the maximum; inactive = score below 0.9); conditions: HepG2 XBP1 cis-element reporter, Attagene multiplex; actives raise or lower the signal
Procedure, shortened: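 HepG2 cells transiently transfected with cis-regulated multiple reporter transcription units; endogenous transcription factor activity measured 24 hours after chemical dosing. Reporter mRNA quantified by RT-PCR, 6-FAM primer extension, HpaI digestion and capillary electrophoresis; bidirectional fitting versus DMSO.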

[4] = molecular target: Oxysterols receptor LXR-alpha (Homo sapiens) (UniProt Q13133); test: ATG_LXRa_TRANS: Attagene TRANS-FACTORIAL HepG2 Assay for human Liver X Receptor alpha (LXRa) (AID 2282980); conditions: HepG2 Attagene TRANS reporter, LXRa transactivation
Procedure, shortened: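 Transient HepG2 transfectants, 24 h dosing, RT-PCR/CE mRNA reporter quantitation; gain-of-signal vs DMSO.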

[5] = molecular target: Oxysterols receptor LXR-beta (Homo sapiens) (UniProt P55055); test: ATG_LXRb_TRANS: Attagene TRANS-FACTORIAL HepG2 Assay for human Liver X Receptor beta (LXRb) (AID 2282981); conditions: HepG2 Attagene TRANS GAL4-LXRb reporter, mRNA
Procedure, shortened: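 Transient transfection HepG2 (multiplexed RTUs, GAL4-UAS); NR-Gal4 chimera; 24 h exposure; RNA → RT-PCR → 6-FAM primer extension → HpaI → CE; increase vs DMSO.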

[6] = ATG_M_06_TRANS: Attagene TRANS-FACTORIAL HepG2 Assay for M06 Transcription Factor (Internal Marker) (AID 2282983); conditions: HepG2 Attagene TRANS M06 internal marker reporter;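 also: reporter transcript level by RT-PCR then capillary electrophoresis fluorescence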
Procedure, shortened: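 Measured by capillary electrophoresis of fluorescently labelled RT-PCR products, this endpoint reflects reporter mRNA in HepG2 cells harbouring exogenous NR-GAL4 reporter constructs after 24 h exposure, with DMSO as baseline.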

[7] = molecular target: Transcriptional activator Myb (Homo sapiens) (UniProt P10242); test: ATG_Myb_CIS: Attagene CIS-FACTORIAL HepG2 Assay for human Myeloblastosis (Myb) Proto-Oncogene Transcription Factor (AID 2282986; active = hit-call score of the fitted dose curve at least 0.9, where 1 is the maximum; inactive = score below 0.9); conditions: HepG2 Attagene CIS-FACTORIAL Myb reporter transcription; actives raise or lower the signal
Procedure, shortened: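 HepG2 cells were transiently transfected with cis-regulated multiple reporter transcription units reflecting endogenous Myb activity, then exposed to compound for 24 hours. Reporter mRNA was measured by RT-PCR with capillary electrophoresis; bidirectional fitting versus DMSO baseline.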

[8] = molecular target: Nuclear respiratory factor 1 (Homo sapiens) (UniProt Q16656); test: ATG_NRF1_CIS: Attagene CIS-FACTORIAL HepG2 Assay for human Nuclear Respiratory Factor 1 (NRF1) Orphan Gene (AID 2282987; active = hit-call score of the fitted dose curve at least 0.9, where 1 is the maximum; inactive = score below 0.9); conditions: HepG2 NRF1 cis-element reporter, Attagene multiplex; actives raise or lower the signal
Procedure, shortened: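 HepG2 cells transiently transfected with multiple reporter transcription units under cis-regulatory promoter control, so endogenous transcription-factor activity is read. After 24 h compound exposure, reporter mRNA quantified by RT-PCR, fluorescent labelling, HpaI digestion and capillary electrophoresis; bidirectional fitting versus DMSO.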

[9] = ATG_NFI_CIS: Attagene CIS-FACTORIAL HepG2 Assay for human Nuclear Factor I (NFI) (AID 2282989; active = hit-call score of the fitted dose curve at least 0.9, where 1 is the maximum; inactive = score below 0.9); conditions: HepG2 cis-regulatory reporter, NFI response element transcription; actives raise or lower the signal
Procedure, shortened: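 Reporter transcription driven by endogenous transcription factors in HepG2 cells; 24 h treatment. Quantitation by labelled RT-PCR fragments on capillary electrophoresis, gain- or loss-of-signal relative to DMSO.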

[10] = molecular target: Myc proto-oncogene protein (Homo sapiens) (UniProt P01106); test: ATG_Myc_CIS: Attagene CIS-FACTORIAL HepG2 Assay for human Myelocytomatosis (Myc) Proto-Oncogene Transcription Factor (AID 2282990; active = hit-call score of the fitted dose curve at least 0.9, where 1 is the maximum; inactive = score below 0.9); conditions: HepG2, Attagene cis-reporter transcription factor activity; actives raise or lower the signal
Procedure, shortened: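 After 24 h chemical treatment of HepG2 cells carrying multiplexed cis-regulated reporter constructs, reporter transcripts quantified by RT-PCR and capillary electrophoresis of fluorescent fragments. Gain or loss fitted against DMSO baseline.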

[11] = ATG_GAL4_TRANS: Attagene TRANS-FACTORIAL HepG2 Assay for GAL4 (Internal Marker) (AID 2282976); conditions: HepG2 Attagene TRANS GAL4 internal marker reporter
Procedure, shortened: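 Fluorescence from capillary electrophoresis of labelled RT-PCR products quantifies reporter mRNA induction after 24 h dosing of HepG2 cells carrying transfected GAL4-UAS reporter transcription units. Vehicle DMSO serves as baseline.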

[12] = molecular target: Glucocorticoid receptor (Homo sapiens) (UniProt P04150); test: ATG_GR_TRANS: Attagene TRANS-FACTORIAL HepG2 Assay for human Glucocorticoid Receptor (GR) (AID 2282978); conditions: HepG2 Attagene TRANS GR reporter, mRNA transcription;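 also: activators score as hits since higher reporter transcript over DMSO is fitted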
Procedure, shortened: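 HepG2 cells transiently transfected with multiplexed reporter units in which chimeric NR-GAL4 proteins drive GAL4-UAS reporters; 24 h compound exposure. Reporter mRNA measured by RT-PCR, 6-FAM labelling, HpaI digestion and capillary electrophoresis; gain-of-signal fitted versus DMSO.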

[13] = molecular target: Bile acid receptor (Homo sapiens) (UniProt Q96RI1); test: ATG_FXR_TRANS: Attagene TRANS-FACTORIAL HepG2 Assay for Farnesoid X Receptor (FXR) (AID 2282979); conditions: HepG2 Attagene TRANS FXR-GAL4 reporter transcription;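 also: hits raise reporter mRNA above DMSO so AC50 marks FXR activation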
Procedure, shortened: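 Chimeric FXR-GAL4 activity in transiently transfected human HepG2 liver cells is scored as induction of reporter mRNA after 24 h of dosing. Detection uses RT-PCR with fluorescent labelling and capillary electrophoresis, with DMSO serving as baseline.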

[14] = molecular target: Estrogen-related receptor gamma (Homo sapiens) (UniProt P62508); test: ATG_ERRg_TRANS: Attagene TRANS-FACTORIAL HepG2 Assay for human Estrogen-Related Receptor gamma (ERRg) (AID 2282977); conditions: HepG2 Attagene TRANS reporter, ERRg transactivation;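 also: hits increase reporter signal over DMSO so potencies reflect activators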
Procedure, shortened: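 HepG2 cells transiently transfected with multiplexed GAL4-UAS reporter units driven by chimeric NR-Gal4 proteins; 24 h exposure. Reporter mRNA quantified by RT-PCR, fluorescent labelling, HpaI digestion and capillary electrophoresis; gain of signal vs DMSO.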

[15] = molecular target: Hepatocyte nuclear factor 4-alpha (Homo sapiens) (UniProt P41235); test: ATG_HNF4a_TRANS: Attagene TRANS-FACTORIAL HepG2 Assay for human Hepatocyte Nuclear Factor 4 alpha (HNF4a) (AID 2282982); conditions: HepG2 HNF4a transactivation reporter, mRNA readout
Procedure, shortened: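 Readout is fluorescent reporter-transcript fragments resolved by capillary electrophoresis after RT-PCR from HepG2 cells dosed for 24 h. Cells carried transfected GAL4-UAS reporter constructs measuring exogenous NR-GAL4 chimera activity; DMSO served as baseline.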

[16] = ATG_M_32_TRANS: Attagene TRANS-FACTORIAL HepG2 Assay for M32 Transcription Factor (Internal Marker) (AID 2282984); conditions: HepG2 Attagene TRANS M32 internal marker reporter;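 also: transcript level of a background control reporter unit measured by RT-PCR and capillary electrophoresis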
Procedure, shortened: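 Measures reporter mRNA induction in human HepG2 liver cells after 24 h chemical treatment. Transcripts from transiently transfected GAL4-UAS reporter units are amplified, fluorescently labelled and sized by capillary electrophoresis; gain of signal relative to DMSO.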

[17] = ATG_M_19_TRANS: Attagene TRANS-FACTORIAL HepG2 Assay for M19 Transcription Factor (Internal Marker) (AID 2282974); conditions: HepG2 Attagene TRANS-FACTORIAL M19 internal marker reporter
Procedure, shortened: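 HepG2 cells transiently transfected with multiple GAL4-UAS reporter transcription units were exposed to chemicals for 24 h. Reporter mRNA was read by RT-PCR, 6-FAM primer extension, HpaI digestion and capillary electrophoresis; gain of signal fitted relative to DMSO.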

[18] = molecular target: Nuclear receptor subfamily 4 group A member 2 (Homo sapiens) (UniProt P43354); test: ATG_NURR1_TRANS: Attagene TRANS-FACTORIAL HepG2 Assay for human Nuclear Receptor Related Protein 1 (NURR1) (AID 2282985); conditions: HepG2 Attagene TRANS reporter, mRNA readout
Procedure, shortened: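 Transient transfection of HepG2, human liver cells, with multiple GAL4-UAS reporter transcription units. Cells dosed 24 h, RNA isolated, reverse-transcribed, PCR-amplified, FAM-labelled, HpaI-digested, sized by capillary electrophoresis. DMSO served as negative control.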

[19] = molecular target: Androgen receptor (Homo sapiens) (UniProt P10275); test: ATG_AR_TRANS: Attagene TRANS-FACTORIAL HepG2 Assay for human Androgen Receptor (AR) (AID 2282973); conditions: HepG2 Attagene TRANS-FACTORIAL AR reporter transcription
Procedure, shortened: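 Transfected HepG2, 24 h treatment, chimeric NR-Gal4 driving GAL4-UAS reporters. mRNA induction by RT-PCR/capillary electrophoresis fluorescence; DMSO as negative control and baseline.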

[20] = molecular target: Steroid hormone receptor ERR1 (Homo sapiens) (UniProt P11474); test: ATG_ERRa_TRANS: Attagene TRANS-FACTORIAL HepG2 Assay for human Estrogen-Related Receptor alpha (ERRa) (AID 2282971); conditions: HepG2 Attagene TRANS reporter, ERRa transactivation
Procedure, shortened: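 HepG2 cells were transiently transfected with multiple GAL4-UAS reporter units, then dosed with compound for 24 h. Total RNA was reverse-transcribed, reporter cDNA PCR-amplified and fluorescently labelled, and fragments resolved by capillary electrophoresis; induction was compared with DMSO.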

Measured: AC50

Sequence of Estrogen receptor (Homo sapiens) (P03372 whole entry, looked up, the tested form may be a part): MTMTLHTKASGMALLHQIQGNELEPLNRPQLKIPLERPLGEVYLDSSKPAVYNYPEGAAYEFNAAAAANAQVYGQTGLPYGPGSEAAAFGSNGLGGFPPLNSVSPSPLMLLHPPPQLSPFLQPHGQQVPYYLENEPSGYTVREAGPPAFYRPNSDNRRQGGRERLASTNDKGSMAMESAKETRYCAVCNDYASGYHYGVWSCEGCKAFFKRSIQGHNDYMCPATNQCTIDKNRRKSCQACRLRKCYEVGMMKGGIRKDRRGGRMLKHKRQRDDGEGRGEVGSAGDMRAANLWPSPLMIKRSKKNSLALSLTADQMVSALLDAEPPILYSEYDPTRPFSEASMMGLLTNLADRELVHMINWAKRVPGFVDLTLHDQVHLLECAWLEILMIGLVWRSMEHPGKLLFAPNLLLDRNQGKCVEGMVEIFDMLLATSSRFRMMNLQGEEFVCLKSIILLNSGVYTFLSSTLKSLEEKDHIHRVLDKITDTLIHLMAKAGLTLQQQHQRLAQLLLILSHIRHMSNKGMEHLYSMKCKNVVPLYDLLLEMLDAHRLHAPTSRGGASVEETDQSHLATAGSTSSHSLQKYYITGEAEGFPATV
Sequence of Transcriptional activator Myb (Homo sapiens) (P10242 whole entry, looked up): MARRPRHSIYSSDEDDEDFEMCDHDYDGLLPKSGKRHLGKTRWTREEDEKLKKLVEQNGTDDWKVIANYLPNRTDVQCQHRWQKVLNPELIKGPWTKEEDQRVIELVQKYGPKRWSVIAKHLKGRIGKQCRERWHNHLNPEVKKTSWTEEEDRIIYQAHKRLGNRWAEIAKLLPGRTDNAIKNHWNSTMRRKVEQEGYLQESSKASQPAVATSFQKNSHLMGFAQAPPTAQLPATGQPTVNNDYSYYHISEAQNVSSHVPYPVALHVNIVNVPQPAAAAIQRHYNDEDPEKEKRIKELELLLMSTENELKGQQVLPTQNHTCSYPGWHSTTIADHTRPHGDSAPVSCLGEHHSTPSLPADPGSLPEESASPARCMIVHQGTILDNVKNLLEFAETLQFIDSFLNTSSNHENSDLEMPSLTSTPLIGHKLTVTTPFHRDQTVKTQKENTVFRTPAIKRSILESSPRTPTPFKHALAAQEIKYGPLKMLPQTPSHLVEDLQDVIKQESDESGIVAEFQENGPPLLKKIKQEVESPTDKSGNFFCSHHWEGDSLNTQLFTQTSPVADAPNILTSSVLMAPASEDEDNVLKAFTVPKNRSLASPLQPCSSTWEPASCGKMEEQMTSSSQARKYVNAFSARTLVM
Sequence of Nuclear receptor subfamily 1 group I member 3 (Homo sapiens) (Q14994 whole entry, looked up, the tested form may be a part): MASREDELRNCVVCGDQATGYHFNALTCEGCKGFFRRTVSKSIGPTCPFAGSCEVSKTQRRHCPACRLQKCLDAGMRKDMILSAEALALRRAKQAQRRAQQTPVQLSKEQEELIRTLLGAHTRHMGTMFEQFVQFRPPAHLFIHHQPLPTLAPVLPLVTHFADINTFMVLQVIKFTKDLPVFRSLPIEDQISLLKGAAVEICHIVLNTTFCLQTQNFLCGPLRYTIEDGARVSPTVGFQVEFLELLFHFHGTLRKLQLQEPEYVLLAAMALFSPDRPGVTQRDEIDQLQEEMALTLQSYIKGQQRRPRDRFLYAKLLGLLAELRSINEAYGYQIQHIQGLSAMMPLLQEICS
Sequence of Estrogen-related receptor gamma (Homo sapiens) (P62508 whole entry, looked up, the tested form may be a part): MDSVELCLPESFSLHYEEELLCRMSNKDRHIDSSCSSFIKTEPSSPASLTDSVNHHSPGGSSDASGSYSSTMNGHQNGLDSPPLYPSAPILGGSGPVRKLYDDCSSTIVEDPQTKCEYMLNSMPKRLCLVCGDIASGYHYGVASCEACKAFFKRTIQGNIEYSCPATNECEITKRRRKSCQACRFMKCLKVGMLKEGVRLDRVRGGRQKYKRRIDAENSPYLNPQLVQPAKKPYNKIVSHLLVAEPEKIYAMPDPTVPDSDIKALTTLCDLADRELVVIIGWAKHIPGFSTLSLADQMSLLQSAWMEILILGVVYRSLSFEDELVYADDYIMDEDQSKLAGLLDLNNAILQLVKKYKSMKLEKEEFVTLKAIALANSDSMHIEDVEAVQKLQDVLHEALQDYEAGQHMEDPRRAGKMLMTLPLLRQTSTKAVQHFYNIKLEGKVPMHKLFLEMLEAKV
Sequence of X-box-binding protein 1 (Homo sapiens) (P17861 whole entry, looked up): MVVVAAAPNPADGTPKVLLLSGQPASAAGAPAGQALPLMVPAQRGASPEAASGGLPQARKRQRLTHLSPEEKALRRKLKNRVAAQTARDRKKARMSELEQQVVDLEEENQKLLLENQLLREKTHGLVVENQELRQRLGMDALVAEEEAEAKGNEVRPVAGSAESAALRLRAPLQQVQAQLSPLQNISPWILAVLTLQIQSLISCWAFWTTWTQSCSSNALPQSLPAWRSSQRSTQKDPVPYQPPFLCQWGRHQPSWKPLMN
Sequence of Nuclear respiratory factor 1 (Homo sapiens) (Q16656 whole entry, looked up): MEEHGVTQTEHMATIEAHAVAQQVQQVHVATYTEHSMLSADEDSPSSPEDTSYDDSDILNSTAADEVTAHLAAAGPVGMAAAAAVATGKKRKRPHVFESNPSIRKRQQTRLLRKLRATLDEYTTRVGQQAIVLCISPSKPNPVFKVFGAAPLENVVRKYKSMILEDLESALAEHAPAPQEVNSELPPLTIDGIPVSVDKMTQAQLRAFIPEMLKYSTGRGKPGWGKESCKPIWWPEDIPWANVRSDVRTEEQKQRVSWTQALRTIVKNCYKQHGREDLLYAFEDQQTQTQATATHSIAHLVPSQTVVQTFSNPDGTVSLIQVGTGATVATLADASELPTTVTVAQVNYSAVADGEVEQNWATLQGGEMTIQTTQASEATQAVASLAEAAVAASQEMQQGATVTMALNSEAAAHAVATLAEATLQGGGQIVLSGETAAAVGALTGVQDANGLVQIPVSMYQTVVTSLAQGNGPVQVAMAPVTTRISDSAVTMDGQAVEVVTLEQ
Sequence of Oxysterols receptor LXR-beta (Homo sapiens) (P55055 whole entry, looked up, the tested form may be a part): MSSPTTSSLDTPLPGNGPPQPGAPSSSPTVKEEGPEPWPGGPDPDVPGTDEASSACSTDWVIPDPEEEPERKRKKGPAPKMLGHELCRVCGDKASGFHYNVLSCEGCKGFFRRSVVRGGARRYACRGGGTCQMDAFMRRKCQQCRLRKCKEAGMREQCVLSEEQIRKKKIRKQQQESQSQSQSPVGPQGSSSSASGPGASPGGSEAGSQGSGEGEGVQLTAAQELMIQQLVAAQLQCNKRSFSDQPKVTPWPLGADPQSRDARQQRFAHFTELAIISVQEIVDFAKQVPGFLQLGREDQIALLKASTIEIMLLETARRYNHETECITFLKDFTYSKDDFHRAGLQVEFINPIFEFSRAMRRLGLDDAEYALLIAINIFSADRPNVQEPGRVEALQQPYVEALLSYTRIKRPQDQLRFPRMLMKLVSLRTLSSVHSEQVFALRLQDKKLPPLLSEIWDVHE
Sequence of Myc proto-oncogene protein (Homo sapiens) (P01106 whole entry, looked up, the tested form may be a part): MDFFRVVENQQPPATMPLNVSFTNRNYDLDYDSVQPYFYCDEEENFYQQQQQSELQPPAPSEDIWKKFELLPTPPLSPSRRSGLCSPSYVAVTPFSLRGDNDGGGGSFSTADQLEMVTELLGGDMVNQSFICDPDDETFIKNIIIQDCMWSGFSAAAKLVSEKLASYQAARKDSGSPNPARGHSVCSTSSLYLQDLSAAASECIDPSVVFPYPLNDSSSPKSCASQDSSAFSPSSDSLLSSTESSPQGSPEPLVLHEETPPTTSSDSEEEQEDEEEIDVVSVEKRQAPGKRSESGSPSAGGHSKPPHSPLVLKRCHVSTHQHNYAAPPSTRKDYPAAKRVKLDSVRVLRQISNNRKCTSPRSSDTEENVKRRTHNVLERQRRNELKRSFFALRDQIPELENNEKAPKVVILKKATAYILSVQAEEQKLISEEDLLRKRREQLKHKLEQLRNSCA
Sequence of Glucocorticoid receptor (Homo sapiens) (P04150 whole entry, looked up, the tested form may be a part): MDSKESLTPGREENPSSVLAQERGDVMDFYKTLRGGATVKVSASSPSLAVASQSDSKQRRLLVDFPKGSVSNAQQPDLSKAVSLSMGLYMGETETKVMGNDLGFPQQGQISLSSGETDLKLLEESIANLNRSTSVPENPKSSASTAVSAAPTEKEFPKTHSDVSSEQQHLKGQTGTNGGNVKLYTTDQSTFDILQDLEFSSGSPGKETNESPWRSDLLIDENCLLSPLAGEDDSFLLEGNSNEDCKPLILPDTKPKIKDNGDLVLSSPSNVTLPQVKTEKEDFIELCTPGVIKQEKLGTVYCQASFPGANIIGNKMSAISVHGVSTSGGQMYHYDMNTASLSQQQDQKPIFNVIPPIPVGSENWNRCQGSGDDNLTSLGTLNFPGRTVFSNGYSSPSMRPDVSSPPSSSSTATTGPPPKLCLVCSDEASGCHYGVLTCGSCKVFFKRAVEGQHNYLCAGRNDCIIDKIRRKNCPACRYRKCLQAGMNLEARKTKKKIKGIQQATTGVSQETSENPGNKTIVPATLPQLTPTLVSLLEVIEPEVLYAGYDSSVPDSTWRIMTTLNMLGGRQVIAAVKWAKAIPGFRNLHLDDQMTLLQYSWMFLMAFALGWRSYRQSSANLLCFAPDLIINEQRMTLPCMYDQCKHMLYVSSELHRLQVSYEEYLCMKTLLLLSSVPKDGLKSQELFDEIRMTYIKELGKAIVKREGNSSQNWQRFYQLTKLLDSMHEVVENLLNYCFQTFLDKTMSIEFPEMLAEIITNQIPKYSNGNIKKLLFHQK
Sequence of Hepatocyte nuclear factor 4-alpha (Homo sapiens) (P41235 whole entry, looked up, the tested form may be a part): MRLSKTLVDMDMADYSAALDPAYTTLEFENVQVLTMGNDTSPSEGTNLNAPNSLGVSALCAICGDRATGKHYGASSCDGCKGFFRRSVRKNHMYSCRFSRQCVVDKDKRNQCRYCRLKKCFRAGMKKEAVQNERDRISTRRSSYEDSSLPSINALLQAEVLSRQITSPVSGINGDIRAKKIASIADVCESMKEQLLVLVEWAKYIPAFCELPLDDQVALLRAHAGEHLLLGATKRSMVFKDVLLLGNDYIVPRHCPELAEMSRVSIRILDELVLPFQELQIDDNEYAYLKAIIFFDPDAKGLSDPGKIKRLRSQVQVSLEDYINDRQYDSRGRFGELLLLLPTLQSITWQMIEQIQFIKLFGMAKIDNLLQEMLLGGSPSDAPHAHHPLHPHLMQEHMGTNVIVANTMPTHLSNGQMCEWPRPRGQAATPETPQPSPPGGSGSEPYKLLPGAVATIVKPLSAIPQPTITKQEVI

CC(C)(c1ccccc1)c1cc(-n2nc3ccccc3n2)c(O)c(C(C)(C)c2ccccc2)c1
inactive: [1] | [2] | [3] | [4] | [5] | [6] | [7] | [8] | [9] | [10]

C#CCOC(=O)/C=C(C)/C=C/CC(C)CCCC(C)C (stereo not given)
inactive: [1] | [2] | [3] | [11] | [12] | [13] | [6] | [7] | [8] | [9] | [10]

C1CCC(C2CCCCC2)CC1
inactive: [1] | [3] | [13] | [5] | [6] | [9]
active: [2] 27.9 µM

Cc1cccc(N=Nc2ccc(N(C)C)cc2)c1
inactive: [1] | [2] | [3] | [14] | [15] | [6] | [8] | [9] | [10]

O=NN1CCCCCCC1
not listed: [4] | [7] | [14] | [17] | [18] | [19] | [20]
inactive: all other assays above

Oc1cccc(-c2ccccc2)c1
inactive: [1] | [3] | [11] | [14] | [12] | [6] | [7] | [8] | [10]
active: [2] 6.57 µM | [9] 139 µM

CC(C)[C@@H](Nc1ccc(C(F)(F)F)cc1Cl)C(=O)OC(C#N)c1cccc(Oc2ccccc2)c1 (stereo not given in full)
not listed: [4] | [5] | [11] | [12] | [14] | [16] | [19] | [20]
inactive: all other assays above

NC(=O)c1ccc(N)nc1
not listed: [2] | [4] | [6] | [11] | [14] | [16] | [18] | [20]
inactive: all other assays above

Oc1c(Br)cc(Br)cc1Br
inactive: [1] | [17] | [15] | [6] | [16] | [7] | [8] | [9] | [10]
active: [2] 5.59 µM | [3] 42 µM

CCCCN(CCCCO)N=O
inactive: [1] | [3] | [11] | [12] | [6] | [7] | [8] | [9] | [10]
active: [2] 8.41 µM

CCOP(=S)(OCC)Oc1ccc(Cl)cc1Cl
active: [2] 7.91 µM
inactive: [1] | [3] | [17] | [15] | [6] | [16] | [18] | [7] | [8] | [9]

CC(c1ccc(O)cc1)c1ccc(O)cc1
active: [3] 130 µM
not listed: [2] | [4] | [5] | [6] | [11] | [13] | [19]
inactive: all other assays above
